Laboratory results taken from PubChem BioAssay AID1159580 (chemical genetic matrix, 2015).
“And” between values parts separate entries of the source, which are not always exact repeats. Equal entries are not always repeated. Screen size: about 5,500 compounds; about 2,000 (36%) were called active. Not shown: some 18% with an inconclusive outcome. Rule as the data show it: active = normalized growth mostly below about 0.91 (no sharp cut-off); inconclusive = no clear call, values can overlap the other calls; inactive = mostly above about 0.92. Some of the results follow.

Experiment: chemical genetic growth profiling, strain panel (AID 1159580);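 also: tested at 20 µM; growth read once vehicle control cultures reached saturation at 30 °C; 1 = growth at the plate median or of vehicle wells; lower values mean less growth of the strain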
Details: S. cerevisiae deletion strains, growth OD

Measured: normalized growth

Cc1cccc(C)c1NC(=O)C1CCCCN1C (configuration not stated)
inactive: locus YAL013W, strain DEP1, active compounds read low 1.02 | locus YAL021C, strain ccr4, active compounds read low 1.02 | locus YAL026C, strain drs2, active compounds read low 0.993 | locus YAL030W, strain snc1, active compounds read low 0.985 | locus YBL061C, strain skt5, active compounds read low 0.979 | locus YBR009C, strain hhf1, active compounds read low 0.989 | locus YBR021W, strain FUR4, active compounds read low 1 | locus YBR023C, strain chs3, active compounds read low 0.991 | locus YBR171W, strain sec66, active compounds read low 0.977 | locus YBR229C, strain ROT2, active compounds read low 1.01 | locus YBR231C, strain swc5, active compounds read low 0.993 | locus YBR279W, strain paf1, active compounds read low 0.991 | locus YCL011C, strain gbp2, active compounds read low 0.988 | locus YCL016C, strain dcc1, active compounds read low 0.995 | locus YCL029C, strain bik1, active compounds read low 1.02 | locus YCL061C, strain MRC1, active compounds read low 0.975 | locus YCL069W, strain vba3, active compounds read low 0.983 | locus YCR088W, strain abp1, active compounds read low 0.992 | locus YDL005C, strain med2, active compounds read low 0.982 | locus YDL035C, strain GPR1, active compounds read low 1.01 | locus YDL040C, strain nat1, active compounds read low 0.986 | locus YDL074C, strain BRE1, active compounds read low 1 | locus YDL101C, strain DUN1, active compounds read low 1.01 | locus YDL134C, strain PPH21, active compounds read low 0.99 | locus YDL185W, strain tfp1, active compounds read low 1.01 | locus YDL192W, strain arf1, active compounds read low 1.01 | locus YDR001C, strain nth1, active compounds read low 0.985 | locus YDR069C, strain doa4, active compounds read low 1 | locus YDR101C, strain arx1, active compounds read low 1 | locus YDR137W, strain rgp1, active compounds read low 0.984 | locus YDR150W, strain NUM1, active compounds read low 1 | locus YDR159W, strain sac3, active compounds read low 0.983 | locus YDR162C, strain NBP2, active compounds read low 0.994 | locus YDR195W, strain ref2 0.986 | locus YDR297W, strain sur2, active compounds read low 0.992 | locus YDR318W, strain mcm21, active compounds read low 1.01 | locus YDR334W, strain swr1, active compounds read low 0.982 | locus YDR335W, strain msn5, active compounds read low 0.989 | locus YDR388W, active compounds read low 1.01 | locus YDR392W, strain spt3, active compounds read low 0.996 | locus YDR502C, strain sam2, active compounds read low 1.01 | locus YEL003W, strain gim4, active compounds read low 0.986 | locus YEL037C, strain rad23, active compounds read low 0.996 | locus YEL061C, strain CIN8 (second series), active compounds read low 0.992 | locus YEL061C, strain CIN8, active compounds read low 1 | locus YER015W, strain faa2, active compounds read low 0.988 | locus YER016W, strain bim1, active compounds read low 0.983 | locus YER110C, active compounds read low 1.02 | locus YER111C, strain swi4, active compounds read low 0.994 | locus YER155C, strain BEM2 (second series), active compounds read low 0.982 | locus YER155C, strain BEM2, active compounds read low 0.99 | locus YER167W, strain BCK2, active compounds read low 1 | locus YFR010W, strain ubp6, active compounds read low 0.984 | locus YGL078C, strain dbp3, active compounds read low 1.01 | locus YGL086W, strain mad1, active compounds read low 1 | locus YGL167C, strain pmr1, active compounds read low 0.995 | locus YGL173C, strain kem1, active compounds read low 0.988 | locus YGL227W, strain vid30, active compounds read low 0.98 | locus YGL240W, strain doc1, active compounds read low 0.981 | locus YGL248W, strain PDE1, active compounds read low 1 | locus YGL253W, strain hxk2, active compounds read low 0.982 | locus YGR078C, strain PAC10, active compounds read low 0.996 | locus YGR135W, strain pre9, active compounds read low 1 | locus YGR229C, strain SMI1, active compounds read low 1 | locus YGR252W, strain gcn5, active compounds read low 0.963 | locus YHR013C, strain ard1, active compounds read low 0.96 | locus YHR027C, strain rpn1, active compounds read low 0.986 | locus YHR030C, strain SLT2, active compounds read low 1 and 1.01 | locus YHR079C, strain IRE1 (second series), active compounds read low 1.01 | locus YHR079C, strain IRE1, active compounds read low 1.03 | locus YHR094C, strain hxt1, active compounds read low 1.01 | locus YHR129C, strain ARP1, active compounds read low 1.01 | locus YHR142W, strain chs7, active compounds read low 0.987 | locus YHR200W, strain rpn10, active compounds read low 1 | locus YIL066C, strain RNR3, active compounds read low 0.999 | locus YIL073C, strain SPO22, active compounds read low 1.01 | locus YIL125W, strain kgd1, active compounds read low 1.01 | locus YIR030C, strain dcg1, active compounds read low 1.01 | locus YJL092W, strain hpr5, active compounds read low 0.986 | locus YJL095W, strain BCK1 (second series), active compounds read low 0.989 | locus YJL095W, strain BCK1, active compounds read low 1.02 and 0.998 | locus YJL115W, strain asf1, active compounds read low 0.996 | locus YJL129C, strain trk1, active compounds read low 1.01 | locus YJL134W, strain LCB3, active compounds read low 1.01 | locus YJL154C, strain vps35, active compounds read low 0.994 | locus YJL164C, strain tpk1, active compounds read low 0.987 | locus YJL166W, strain qcr8, active compounds read low 0.993 | locus YJL168C, strain set2, active compounds read low 1.01 | locus YJL187C, strain SWE1 (second series), active compounds read low 1.01 | locus YJL187C, strain SWE1, active compounds read low 0.985 | locus YJR043C, strain POL32, active compounds read low 1.02 | locus YJR066W, strain TOR1, active compounds read low 0.986
